We go through 7 compounds from the supplement of paper PMC11732987, “Enantioselective OTUD7B fragment discovery through chemoproteomics screening and high-throughput optimisation” (Communications Chemistry, 2025).

Unmarked numbers belong to inactive results.

What all share (assay): log2 ratio of Biotin-Ahx-Ub-VS probe labelling (fragment/DMSO); higher = less target engagement (more negative = stronger competition), active = hit call of the paper (q ≤ 0.05, log2 ratio ≤ -1)
Holding throughout (conditions): compound concentration: 200 uM; treatment time: 3 h

One assay deals with T1, OTUD6B (UniProt Q8N6M0).
T1 sequence (whole entry): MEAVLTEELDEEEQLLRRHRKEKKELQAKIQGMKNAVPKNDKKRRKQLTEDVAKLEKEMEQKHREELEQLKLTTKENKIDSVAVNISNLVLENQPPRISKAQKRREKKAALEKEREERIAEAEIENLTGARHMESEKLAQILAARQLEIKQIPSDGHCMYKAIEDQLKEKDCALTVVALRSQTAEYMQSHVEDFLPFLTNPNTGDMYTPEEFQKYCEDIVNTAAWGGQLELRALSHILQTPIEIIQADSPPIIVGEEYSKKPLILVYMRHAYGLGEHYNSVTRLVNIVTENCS
The method, boiled down:
(§1)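 Labelled DUBs were enriched with NeutrAvidin, digested with LysC and trypsin, and run by diaPASEF LC-MS/MS. The labelling used Biotin-Ahx-Ub-VS at 0.5 µM final for 1 h on HEK293T lysate (495 µg per sample) previously treated in triplicate with fragment at 200 µM or vehicle for 3 h. Values are average log2 fragment/vehicle ratios by unpaired t-test on global-median-normalised Spectronaut quantities of proteins with ≥2 unique peptides.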

The next assay deals with T2, OTUD7B (UniProt Q6GQQ9).
T2 sequence (whole entry): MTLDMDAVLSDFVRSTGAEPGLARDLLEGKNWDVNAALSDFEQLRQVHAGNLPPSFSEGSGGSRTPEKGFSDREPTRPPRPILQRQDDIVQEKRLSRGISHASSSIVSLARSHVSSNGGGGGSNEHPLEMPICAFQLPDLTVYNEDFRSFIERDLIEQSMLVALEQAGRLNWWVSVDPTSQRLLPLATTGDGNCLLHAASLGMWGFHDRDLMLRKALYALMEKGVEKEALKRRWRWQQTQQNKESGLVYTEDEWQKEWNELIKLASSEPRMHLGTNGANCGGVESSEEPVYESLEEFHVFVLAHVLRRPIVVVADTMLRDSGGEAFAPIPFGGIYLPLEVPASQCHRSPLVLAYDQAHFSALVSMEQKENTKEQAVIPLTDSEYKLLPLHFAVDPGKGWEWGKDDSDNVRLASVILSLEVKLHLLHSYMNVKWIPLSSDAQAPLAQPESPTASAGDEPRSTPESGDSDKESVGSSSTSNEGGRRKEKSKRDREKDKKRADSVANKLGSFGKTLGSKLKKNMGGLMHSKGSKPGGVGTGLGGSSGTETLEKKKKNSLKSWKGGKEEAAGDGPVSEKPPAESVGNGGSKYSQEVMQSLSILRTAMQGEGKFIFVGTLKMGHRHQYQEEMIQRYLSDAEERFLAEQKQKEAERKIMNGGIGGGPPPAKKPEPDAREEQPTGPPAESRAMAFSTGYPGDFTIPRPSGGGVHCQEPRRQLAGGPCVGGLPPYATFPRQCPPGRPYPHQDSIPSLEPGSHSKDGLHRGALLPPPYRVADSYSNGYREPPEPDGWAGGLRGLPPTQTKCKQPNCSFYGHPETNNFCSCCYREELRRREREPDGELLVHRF
The method, boiled down: as §1

The target in the next assay is PRPF8 (UniProt Q6P2Q9). A digest of the protocol: as §1
Another assay deals with T3, PSMD7 (UniProt P51665).
T3 sequence (whole entry): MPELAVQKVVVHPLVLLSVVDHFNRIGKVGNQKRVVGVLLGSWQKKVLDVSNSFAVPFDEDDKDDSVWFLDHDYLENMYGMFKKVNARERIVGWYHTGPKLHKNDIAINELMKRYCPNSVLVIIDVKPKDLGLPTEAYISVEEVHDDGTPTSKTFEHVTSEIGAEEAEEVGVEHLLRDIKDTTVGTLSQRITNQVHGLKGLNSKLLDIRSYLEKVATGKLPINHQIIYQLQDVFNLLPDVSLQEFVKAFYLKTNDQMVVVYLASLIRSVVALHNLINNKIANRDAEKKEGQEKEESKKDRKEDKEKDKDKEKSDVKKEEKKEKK
The method, boiled down: as §1

Another assay has as its target UCHL1 (UniProt P09936). The method, boiled down: as §1
The target in another assay is T4, UCHL3 (UniProt P15374).
T4 sequence (whole entry): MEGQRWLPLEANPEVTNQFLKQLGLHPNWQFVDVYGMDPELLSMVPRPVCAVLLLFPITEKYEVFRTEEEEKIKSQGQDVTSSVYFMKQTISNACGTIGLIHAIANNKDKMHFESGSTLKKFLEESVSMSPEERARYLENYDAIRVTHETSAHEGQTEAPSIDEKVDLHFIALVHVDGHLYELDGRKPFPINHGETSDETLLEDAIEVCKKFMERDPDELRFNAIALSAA
A digest of the protocol: as §1

The target of the next assay is T5, UCHL5 (UniProt Q9Y5K5).
T5 sequence (whole entry): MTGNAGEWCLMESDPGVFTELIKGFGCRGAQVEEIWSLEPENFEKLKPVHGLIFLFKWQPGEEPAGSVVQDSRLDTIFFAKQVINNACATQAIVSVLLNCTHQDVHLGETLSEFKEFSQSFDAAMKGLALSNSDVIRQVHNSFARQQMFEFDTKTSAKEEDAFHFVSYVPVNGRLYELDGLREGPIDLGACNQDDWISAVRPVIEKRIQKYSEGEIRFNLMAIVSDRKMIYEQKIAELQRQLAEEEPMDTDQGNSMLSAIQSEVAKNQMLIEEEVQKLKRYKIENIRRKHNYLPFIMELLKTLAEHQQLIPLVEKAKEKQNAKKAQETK
A digest of the protocol:
as §1

A further assay deals with USP10 (UniProt Q14694). A digest of the protocol: as §1
For another assay, the target named is T6, USP15 (UniProt Q9Y4E8).
T6 sequence (whole entry): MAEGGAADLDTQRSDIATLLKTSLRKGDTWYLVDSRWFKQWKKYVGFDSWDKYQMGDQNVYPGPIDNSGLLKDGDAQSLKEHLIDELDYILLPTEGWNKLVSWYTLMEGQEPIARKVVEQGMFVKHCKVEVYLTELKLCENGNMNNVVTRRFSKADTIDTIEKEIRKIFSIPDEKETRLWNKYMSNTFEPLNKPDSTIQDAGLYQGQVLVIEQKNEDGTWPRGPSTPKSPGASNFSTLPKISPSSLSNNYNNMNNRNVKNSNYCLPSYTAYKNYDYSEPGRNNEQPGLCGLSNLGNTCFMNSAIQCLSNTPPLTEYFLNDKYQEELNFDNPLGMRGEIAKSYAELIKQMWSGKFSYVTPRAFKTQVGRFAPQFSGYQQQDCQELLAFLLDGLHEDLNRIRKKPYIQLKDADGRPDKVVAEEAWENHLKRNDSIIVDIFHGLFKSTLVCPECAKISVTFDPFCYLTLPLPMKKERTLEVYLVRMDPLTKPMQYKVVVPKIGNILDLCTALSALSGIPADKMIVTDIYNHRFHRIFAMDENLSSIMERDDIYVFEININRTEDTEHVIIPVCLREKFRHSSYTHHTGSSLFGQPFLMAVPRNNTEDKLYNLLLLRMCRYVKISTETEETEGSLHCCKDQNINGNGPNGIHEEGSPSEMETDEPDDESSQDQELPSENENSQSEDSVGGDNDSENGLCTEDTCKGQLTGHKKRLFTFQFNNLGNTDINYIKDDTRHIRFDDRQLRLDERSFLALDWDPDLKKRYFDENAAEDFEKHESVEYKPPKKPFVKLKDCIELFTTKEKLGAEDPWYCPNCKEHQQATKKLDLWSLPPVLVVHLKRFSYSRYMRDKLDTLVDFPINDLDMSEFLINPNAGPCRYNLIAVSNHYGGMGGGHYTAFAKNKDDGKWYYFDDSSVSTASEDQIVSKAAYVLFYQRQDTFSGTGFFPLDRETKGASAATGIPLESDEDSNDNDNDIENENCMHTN
A digest of the protocol:
as §1

For a further assay, the target named is USP16 (UniProt Q9Y5T5). The method, boiled down: as §1
USP16, sequence (Q9Y5T5 whole entry, looked up): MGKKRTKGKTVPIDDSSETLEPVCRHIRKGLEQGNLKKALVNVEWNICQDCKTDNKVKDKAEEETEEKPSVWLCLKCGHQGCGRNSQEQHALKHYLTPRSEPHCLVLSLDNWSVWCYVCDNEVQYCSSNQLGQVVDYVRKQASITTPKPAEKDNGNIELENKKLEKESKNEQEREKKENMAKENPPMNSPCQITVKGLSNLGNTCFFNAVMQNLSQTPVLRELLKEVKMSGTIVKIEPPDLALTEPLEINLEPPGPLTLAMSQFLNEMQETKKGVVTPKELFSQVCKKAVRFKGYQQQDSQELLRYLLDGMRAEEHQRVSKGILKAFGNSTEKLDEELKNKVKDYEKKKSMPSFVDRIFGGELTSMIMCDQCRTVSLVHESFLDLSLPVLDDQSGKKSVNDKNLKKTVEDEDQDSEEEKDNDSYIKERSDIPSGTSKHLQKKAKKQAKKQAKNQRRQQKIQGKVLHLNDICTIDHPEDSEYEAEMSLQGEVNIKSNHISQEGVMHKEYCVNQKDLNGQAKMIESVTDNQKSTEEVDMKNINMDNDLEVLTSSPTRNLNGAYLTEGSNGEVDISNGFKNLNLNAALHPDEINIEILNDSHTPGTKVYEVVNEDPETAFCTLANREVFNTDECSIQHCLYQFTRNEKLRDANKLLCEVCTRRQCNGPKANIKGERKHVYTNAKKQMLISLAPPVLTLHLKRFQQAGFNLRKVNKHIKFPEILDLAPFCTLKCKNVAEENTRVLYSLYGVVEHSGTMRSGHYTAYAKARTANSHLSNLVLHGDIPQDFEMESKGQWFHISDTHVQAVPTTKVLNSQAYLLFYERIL

USP10, sequence (Q14694 whole entry): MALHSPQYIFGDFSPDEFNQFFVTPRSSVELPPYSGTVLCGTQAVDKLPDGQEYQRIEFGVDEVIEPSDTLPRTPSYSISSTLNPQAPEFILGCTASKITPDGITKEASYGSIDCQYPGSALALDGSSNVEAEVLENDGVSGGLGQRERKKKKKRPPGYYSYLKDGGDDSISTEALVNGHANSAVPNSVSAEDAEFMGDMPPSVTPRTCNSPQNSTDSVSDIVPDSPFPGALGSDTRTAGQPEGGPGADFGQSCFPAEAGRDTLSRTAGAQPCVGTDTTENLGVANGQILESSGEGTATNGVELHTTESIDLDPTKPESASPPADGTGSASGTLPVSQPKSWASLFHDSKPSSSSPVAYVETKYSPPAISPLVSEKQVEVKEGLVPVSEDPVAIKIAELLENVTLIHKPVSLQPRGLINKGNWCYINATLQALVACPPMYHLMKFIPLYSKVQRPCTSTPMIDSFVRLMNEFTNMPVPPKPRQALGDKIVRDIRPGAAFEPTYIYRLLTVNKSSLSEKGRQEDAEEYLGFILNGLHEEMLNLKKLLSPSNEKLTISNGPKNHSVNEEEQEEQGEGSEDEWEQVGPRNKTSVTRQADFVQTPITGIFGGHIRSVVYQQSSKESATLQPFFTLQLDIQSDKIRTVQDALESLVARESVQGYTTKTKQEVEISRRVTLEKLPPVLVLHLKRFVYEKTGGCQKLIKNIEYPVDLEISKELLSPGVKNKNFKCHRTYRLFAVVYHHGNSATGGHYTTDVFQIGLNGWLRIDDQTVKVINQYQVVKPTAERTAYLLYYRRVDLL
UCHL1, sequence (P09936 whole entry, looked up): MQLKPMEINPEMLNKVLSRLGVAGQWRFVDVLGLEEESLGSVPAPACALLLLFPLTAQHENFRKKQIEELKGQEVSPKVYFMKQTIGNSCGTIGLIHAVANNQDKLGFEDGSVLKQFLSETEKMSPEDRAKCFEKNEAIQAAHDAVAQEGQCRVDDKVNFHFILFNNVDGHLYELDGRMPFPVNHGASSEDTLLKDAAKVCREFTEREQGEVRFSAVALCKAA

For the compound `O=C(CCl)N1CCC(c2noc3cc(F)ccc23)CC1`, the “log2 ratio of Biotin-Ahx-Ub-VS probe labelling” value (“log2 ratio” below) was -0.0328 in the assay with OTUD6B; -0.608 in the assay with OTUD7B; -0.0836 with PRPF8; -0.139 with PSMD7; -0.799 in the assay with UCHL1; 0.208 in the assay with UCHL3. The “log2 ratio” value with UCHL5 is -0.186; with USP10 it was -0.264; in the assay with USP15, -0.468; in the assay with USP16, -0.65.
Regarding `CC1(NC(=O)CCl)CCS(=O)(=O)C1` (stereo not given), the “log2 ratio” value in the assay with OTUD6B is -0.893; with OTUD7B, -1.2 (active); with PRPF8 it was -0.0055; in the assay with PSMD7, 0.0653; in the assay with UCHL1, -2.03 (active); with UCHL3, -0.392. Besides, the “log2 ratio” value was -0.974 in the assay with UCHL5, -0.235 with USP10, -0.845 with USP15 and 0.0352 with USP16.
Consider `C/C(=C\CNC(=O)CCl)c1cnn(C)c1.Cl`, for which the “log2 ratio” value was -0.0447 with OTUD6B; -0.863 in the assay with OTUD7B; 0.0944 in the assay with PRPF8; 0.0605 in the assay with PSMD7; -1.27 (active) with UCHL1; 0.15 in the assay with UCHL3. The “log2 ratio” value is -0.0212 in the assay with UCHL5, -0.19 in the assay with USP10, -0.476 in the assay with USP15 and -0.58 with USP16.
On to `CN(C)C(=O)c1ccc(NC(=O)CCl)cc1`, for which the “log2 ratio” value in the assay with OTUD6B was -0.253; in the assay with OTUD7B, -0.664; with PRPF8, -0.106; in the assay with PSMD7 it was -0.259; with UCHL1 it was -1.46 (active); with UCHL3 it was -0.282. The “log2 ratio” value with UCHL5 is -0.194; with USP10 it was -0.0447; with USP15, 0.0049; with USP16, -0.712.
With `CC(=O)Nc1ccc(NC(=O)CCl)cc1`, the “log2 ratio” value with OTUD6B is -0.276; in the assay with OTUD7B, -1.13 (active); with PRPF8, 0.0134; with PSMD7, -0.163; with UCHL1 it was -0.918; with UCHL3, 0.206. Moreover, the “log2 ratio” value is -0.201 with UCHL5, -0.113 with USP10, -0.154 with USP15 and -0.288 in the assay with USP16.
Turning to `O=C(CCl)NCc1ccc2c(c1)OCO2`, the “log2 ratio” value in the assay with OTUD6B was 0.00826; in the assay with OTUD7B it was -0.843; with PRPF8, -0.215; with PSMD7, -0.228; in the assay with UCHL1 it was -1.36 (active); with UCHL3, -0.0636. Besides, the “log2 ratio” value is -0.325 in the assay with UCHL5, -0.00649 with USP10, -0.0739 in the assay with USP15 and 0.0675 with USP16.
With `Cc1nc(CN2CCN(C(=O)CCl)CC2)cs1`, the “log2 ratio” value in the assay with OTUD6B is -0.238; with OTUD7B, -0.265; with PRPF8 it was 0.211; in the assay with PSMD7, -0.333; with UCHL1 it was -1.72 (active); in the assay with UCHL3, -0.051. The “log2 ratio” value with UCHL5 was -0.0894; with USP10, -0.0627; in the assay with USP15, -0.32; with USP16, -0.55.
